# According to the supplement of paper PMC10849652:
# About 7,900 targets were measured; listed, in parts, are those with a hit and a random draw of the rest. About 0.6% of all pairs of compound and target were hits. A number with no mark means an inactive call.
# Legend:
# Assay in all cases: log2 fold change, soluble protein after heating vs DMSO (PISA); higher = thermal stabilisation; K562 cells, 10 uM, 30 min; active = over 0.2 and 3.5 SD of the protein, either way, in both replicates (recomputed)
# [1] = compound: CN1CCN(CCOc2cc(OC3CCOCC3)c3c(Nc4c(Cl)ccc5c4OCO5)ncnc3c2)CC1 [saracatinib]
# In short: (§1)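 Soluble protein was defined as the supernatant after 21,000xg for 90 min. It came from K562 cells at 2×10^6 cells/mL given 10 μM compound for 30 min, heated in aliquots for 3 min across 48°C-58°C, pooled, and extracted in PBS with 0.5% NP-40 at 4°C, and was quantified by TMTpro 16plex LC-MS/MS with equalised channel sums. Thermal stability against control samples, from duplicates, is reported as log2 fold change.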
# [2] = compound: CN1CCN(c2nc(C3=C(c4c[nH]c5ccccc45)C(=O)NC3=O)c3ccccc3n2)CC1 [sotrastaurin]
# In short: as §1
# [3] = compound: CN1CC[C@H](c2c(O)cc(O)c3c(=O)cc(-c4ccccc4Cl)oc23)[C@H](O)C1 [alvocidib]
# In short: as §1
# [4] = compound: CN1CCc2c(c3ccccc3n2Cc2ccc(C(=O)NO)cc2)C1 [Tubastatin A]
# In short: as §1
# [5] = compound: CNC(=O)C1=CC=CC=C1NC2=NC(=NC=C2Cl)NC3=C(C=C(C=C3)N4CCOCC4)OC
# In short: as §1
# [6] = compound: CNC(=O)c1ccc(Nc2ncc(C(F)(F)F)c(NCc3nccnc3N(C)S(C)(=O)=O)n2)cc1 [defactinib]
# In short: as §1
# [7] = compound: CNCc1ccc(-c2[nH]c3cc(F)cc4c3c2CCNC4=O)cc1 [rucaparib]
# In short: as §1
# [8] = compound: CNc1nc(-c2ccc3c(N)n[nH]c3c2)cc(N2C[C@@H](C(=O)NC3CCCCC3)CC[C@H]2C)n1
# In short: as §1
# [9] = compound: COC(=O)N[C@@H](C)CNc1nccc(-c2cn(C(C)C)nc2-c2cc(Cl)cc(NS(C)(=O)=O)c2F)n1 [encorafenib]
# In short: as §1
# [10] = compound: COC(=O)[C@H](CCSC)NC(=O)C1=C(C=C(C=C1)NC[C@H](CS)N)C2=CC=CC=C2
# In short: as §1
# Sequence of UniProt Q14C86 (Q14C86 whole entry, looked up): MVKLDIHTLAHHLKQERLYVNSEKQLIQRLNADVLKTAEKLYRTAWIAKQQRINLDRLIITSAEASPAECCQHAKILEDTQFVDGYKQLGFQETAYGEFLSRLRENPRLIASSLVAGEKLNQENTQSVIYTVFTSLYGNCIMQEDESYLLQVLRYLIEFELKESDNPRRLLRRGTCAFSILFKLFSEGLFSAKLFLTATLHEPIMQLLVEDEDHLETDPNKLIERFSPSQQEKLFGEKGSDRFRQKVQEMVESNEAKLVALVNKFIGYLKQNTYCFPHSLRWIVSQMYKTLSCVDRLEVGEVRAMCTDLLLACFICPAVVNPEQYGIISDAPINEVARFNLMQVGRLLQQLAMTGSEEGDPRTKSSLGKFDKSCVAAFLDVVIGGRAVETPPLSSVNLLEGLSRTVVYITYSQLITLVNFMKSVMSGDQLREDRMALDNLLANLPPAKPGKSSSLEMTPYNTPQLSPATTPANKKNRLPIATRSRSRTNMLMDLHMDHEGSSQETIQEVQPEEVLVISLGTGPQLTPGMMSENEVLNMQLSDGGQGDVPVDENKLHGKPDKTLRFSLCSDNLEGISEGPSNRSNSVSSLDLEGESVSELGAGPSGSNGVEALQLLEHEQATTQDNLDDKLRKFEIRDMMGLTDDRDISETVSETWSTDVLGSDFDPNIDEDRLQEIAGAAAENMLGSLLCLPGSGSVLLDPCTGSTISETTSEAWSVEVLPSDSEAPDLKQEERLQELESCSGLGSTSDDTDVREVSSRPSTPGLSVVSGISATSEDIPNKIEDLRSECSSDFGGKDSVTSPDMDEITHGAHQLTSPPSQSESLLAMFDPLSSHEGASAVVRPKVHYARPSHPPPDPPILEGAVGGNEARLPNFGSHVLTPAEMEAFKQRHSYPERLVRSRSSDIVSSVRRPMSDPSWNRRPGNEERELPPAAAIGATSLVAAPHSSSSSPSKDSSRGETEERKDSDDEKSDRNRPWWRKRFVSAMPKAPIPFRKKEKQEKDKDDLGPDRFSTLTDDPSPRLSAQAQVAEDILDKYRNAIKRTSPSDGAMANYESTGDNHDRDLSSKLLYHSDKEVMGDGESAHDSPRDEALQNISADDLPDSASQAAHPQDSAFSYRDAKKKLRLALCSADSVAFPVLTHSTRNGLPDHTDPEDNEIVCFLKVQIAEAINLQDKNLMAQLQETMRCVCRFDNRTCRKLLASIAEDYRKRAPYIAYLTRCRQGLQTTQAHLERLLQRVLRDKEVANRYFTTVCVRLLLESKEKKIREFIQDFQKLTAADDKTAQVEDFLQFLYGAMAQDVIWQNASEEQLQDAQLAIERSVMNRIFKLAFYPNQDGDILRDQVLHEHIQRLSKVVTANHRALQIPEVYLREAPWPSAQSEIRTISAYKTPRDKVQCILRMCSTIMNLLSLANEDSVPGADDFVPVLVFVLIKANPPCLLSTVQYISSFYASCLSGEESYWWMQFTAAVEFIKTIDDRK
# Sequence of UniProt Q13907 (Q13907 whole entry, looked up): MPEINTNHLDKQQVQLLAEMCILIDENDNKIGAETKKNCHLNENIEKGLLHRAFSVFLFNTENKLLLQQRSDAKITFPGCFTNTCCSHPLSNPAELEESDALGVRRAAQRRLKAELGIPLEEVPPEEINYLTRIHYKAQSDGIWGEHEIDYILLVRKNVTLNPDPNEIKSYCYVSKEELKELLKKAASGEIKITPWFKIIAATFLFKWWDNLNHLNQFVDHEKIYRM
# Sequence of UniProt P08236 (P08236 whole entry, looked up): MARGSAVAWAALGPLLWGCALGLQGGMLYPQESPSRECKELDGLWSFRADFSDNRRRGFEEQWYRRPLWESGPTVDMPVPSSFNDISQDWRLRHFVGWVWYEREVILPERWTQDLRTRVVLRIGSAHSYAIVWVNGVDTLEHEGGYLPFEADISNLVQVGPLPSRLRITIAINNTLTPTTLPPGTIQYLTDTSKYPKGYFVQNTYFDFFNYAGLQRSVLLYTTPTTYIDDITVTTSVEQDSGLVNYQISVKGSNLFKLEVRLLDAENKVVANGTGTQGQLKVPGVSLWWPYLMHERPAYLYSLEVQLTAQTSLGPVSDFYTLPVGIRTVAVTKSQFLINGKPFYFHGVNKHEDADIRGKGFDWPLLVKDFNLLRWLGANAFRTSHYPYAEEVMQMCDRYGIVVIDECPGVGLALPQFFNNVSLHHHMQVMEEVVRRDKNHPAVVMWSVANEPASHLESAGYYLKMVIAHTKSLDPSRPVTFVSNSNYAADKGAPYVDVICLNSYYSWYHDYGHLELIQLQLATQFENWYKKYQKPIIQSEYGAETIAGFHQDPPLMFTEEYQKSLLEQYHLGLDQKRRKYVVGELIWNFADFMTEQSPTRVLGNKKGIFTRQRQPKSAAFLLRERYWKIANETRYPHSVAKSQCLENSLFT
# Sequence of UniProt Q9UBN7 (Q9UBN7 whole entry, looked up): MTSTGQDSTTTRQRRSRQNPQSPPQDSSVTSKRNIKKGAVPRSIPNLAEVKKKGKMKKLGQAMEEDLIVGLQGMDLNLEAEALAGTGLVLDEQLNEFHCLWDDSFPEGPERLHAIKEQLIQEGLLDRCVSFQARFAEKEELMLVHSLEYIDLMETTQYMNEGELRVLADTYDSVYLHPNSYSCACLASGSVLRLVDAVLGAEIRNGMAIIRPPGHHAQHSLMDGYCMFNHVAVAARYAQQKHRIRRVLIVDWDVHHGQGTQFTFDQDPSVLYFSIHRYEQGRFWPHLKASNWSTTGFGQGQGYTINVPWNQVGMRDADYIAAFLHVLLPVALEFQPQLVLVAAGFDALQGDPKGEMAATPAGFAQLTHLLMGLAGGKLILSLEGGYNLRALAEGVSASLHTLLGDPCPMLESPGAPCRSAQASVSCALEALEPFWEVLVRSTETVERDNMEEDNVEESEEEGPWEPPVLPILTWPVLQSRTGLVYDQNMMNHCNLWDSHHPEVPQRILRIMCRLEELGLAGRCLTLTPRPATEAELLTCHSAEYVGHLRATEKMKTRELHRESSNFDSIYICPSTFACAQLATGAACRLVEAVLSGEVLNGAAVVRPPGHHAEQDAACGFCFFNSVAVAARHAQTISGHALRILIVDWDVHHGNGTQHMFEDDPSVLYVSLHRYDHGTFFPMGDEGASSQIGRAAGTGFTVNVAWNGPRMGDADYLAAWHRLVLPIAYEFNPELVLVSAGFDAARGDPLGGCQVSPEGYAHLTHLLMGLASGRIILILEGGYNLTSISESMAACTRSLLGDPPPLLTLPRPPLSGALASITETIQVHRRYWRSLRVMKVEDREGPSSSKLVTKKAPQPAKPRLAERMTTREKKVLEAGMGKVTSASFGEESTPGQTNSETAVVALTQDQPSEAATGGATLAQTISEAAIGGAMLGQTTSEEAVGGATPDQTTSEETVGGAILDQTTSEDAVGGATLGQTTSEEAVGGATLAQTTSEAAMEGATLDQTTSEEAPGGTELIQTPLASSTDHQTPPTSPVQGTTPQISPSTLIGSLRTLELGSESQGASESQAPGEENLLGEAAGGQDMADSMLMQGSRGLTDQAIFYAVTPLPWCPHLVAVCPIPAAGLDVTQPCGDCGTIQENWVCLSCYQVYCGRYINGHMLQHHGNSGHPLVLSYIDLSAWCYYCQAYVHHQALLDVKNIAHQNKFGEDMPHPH
# Sequence of UniProt Q13227 (Q13227 whole entry, looked up): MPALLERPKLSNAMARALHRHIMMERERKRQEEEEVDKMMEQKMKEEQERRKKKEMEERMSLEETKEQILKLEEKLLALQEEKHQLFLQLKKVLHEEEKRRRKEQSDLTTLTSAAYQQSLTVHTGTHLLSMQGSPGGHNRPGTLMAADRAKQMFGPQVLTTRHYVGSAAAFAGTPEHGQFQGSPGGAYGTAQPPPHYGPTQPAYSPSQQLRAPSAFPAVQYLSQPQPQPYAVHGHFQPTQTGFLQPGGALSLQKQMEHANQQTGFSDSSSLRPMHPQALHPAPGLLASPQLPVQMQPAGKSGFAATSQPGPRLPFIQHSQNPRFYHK
# Sequence of UniProt P49356 (P49356 whole entry, looked up): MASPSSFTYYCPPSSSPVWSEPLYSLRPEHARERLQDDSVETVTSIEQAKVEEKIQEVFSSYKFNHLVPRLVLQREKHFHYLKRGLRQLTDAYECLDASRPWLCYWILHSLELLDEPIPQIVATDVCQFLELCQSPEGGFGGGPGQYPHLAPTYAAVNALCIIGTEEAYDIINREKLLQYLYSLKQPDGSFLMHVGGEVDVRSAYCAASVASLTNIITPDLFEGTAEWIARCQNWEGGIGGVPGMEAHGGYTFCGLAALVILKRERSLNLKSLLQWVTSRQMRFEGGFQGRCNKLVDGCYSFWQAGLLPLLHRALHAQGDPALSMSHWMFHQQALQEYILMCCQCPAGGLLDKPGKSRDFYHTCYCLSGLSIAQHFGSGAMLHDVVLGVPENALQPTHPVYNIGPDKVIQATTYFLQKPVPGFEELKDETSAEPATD
# Sequence of UniProt P29084 (P29084 whole entry, looked up): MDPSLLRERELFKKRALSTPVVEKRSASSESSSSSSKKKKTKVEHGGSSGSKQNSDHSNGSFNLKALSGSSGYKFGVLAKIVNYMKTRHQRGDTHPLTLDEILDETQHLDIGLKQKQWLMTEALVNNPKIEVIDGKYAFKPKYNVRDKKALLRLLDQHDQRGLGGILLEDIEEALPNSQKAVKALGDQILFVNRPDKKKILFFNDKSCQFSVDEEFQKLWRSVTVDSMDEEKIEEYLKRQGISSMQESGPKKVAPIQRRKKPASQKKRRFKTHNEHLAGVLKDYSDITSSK
# Sequence of UniProt Q9NP66 (Q9NP66 whole entry, looked up): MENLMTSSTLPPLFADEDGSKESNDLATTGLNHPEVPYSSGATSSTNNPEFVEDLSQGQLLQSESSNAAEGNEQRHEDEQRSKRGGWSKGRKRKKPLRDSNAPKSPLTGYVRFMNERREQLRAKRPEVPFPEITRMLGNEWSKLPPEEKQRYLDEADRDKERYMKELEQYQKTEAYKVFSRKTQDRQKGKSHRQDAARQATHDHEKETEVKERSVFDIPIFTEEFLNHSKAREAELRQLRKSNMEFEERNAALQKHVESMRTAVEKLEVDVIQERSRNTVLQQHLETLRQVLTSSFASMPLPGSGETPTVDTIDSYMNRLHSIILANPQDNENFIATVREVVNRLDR
Target,log2 fold change [1],log2 fold change [2],log2 fold change [3],log2 fold change [4],log2 fold change [5],log2 fold change [6],log2 fold change [7],log2 fold change [8],log2 fold change [9],log2 fold change [10]
GINS2 (UniProt Q9Y248),-0.078,-0.17,-0.181,0.076,0.025,-0.067,-0.005,0.203,0.017,0.057
GDPD1 (UniProt Q8N9F7),0.505 (active),0.21,-0.058,0.019,-0.017,-0.087,-0.07,0.042,-0.051,-0.041
GCLM (UniProt P48507),0.012,-0.055,-0.126,0.061,0.155,-0.151,0.033,-0.045,0.048,-0.042
HIP1R (UniProt O75146),0.051,-0.045,-0.069,0.007,0.037,-0.063,0.018,0.015,-0.019,0.016
IFRD2 isoform 2 (UniProt Q12894),0.126,0.31,-0.017,-0.272,0.022,0.16,-0.549 (active),-0.095,-0.031,0.026
H2AFX (UniProt P16104),-0.123,0.081,0.249,0.025,-0.003,0.53,0.347,0.089,-0.013,0.233
GUSB (UniProt P08236),0.03,-0.004,0.021,-0.054,0.045,-0.055,0.048,-0.039,0.128,0.029
H2AZ1 (UniProt P0C0S5),-0.082,0.067,0.093,-0.017,-0.102,0.259,0.396,-0.014,0.107,0.105
FOXK1 (UniProt P85037),0.214,-1.37 (active),-1.01 (active),-0.112,0.2,-0.941,-0.759,0.615,0.054,-0.111
IDI1 isoform 2 (UniProt Q13907),0.01,0.065,-0.017,-0.174,-0.002,-0.006,-0.124,0.002,-0.001,0.044
HIP1 (UniProt O00291),0.078,-0.079,-0.102,0.038,0.008,-0.001,0.065,-0.024,-0.048,-0.001
GLS (UniProt O94925),0.039,-0.023,-0.147,0.021,-0.031,-0.167,0.002,-0.092,0.017,-0.093
HDAC6 (UniProt Q9UBN7),-0.067,-0.013,-0.009,1.01 (active),-0.037,-0.028,-0.028,0.09,-0.135,-0.014
FUT8 (UniProt Q9BYC5),-0.095,-0.049,0.055,0.02,0.023,0.049,-0.037,0.017,0.018,0.506 (active)
FDFT1 (UniProt P37268),0.071,0.604 (active),-0.033,0.012,-0.002,-0.02,0.004,-0.072,-0.032,-0.028
GLIPR2 (UniProt Q9H4G4),0.002,-0.027,0.054,-0.002,0.036,0.047,0.015,0.035,-0.062,-0.013

Target,log2 fold change [1],log2 fold change [2],log2 fold change [3],log2 fold change [4],log2 fold change [5],log2 fold change [6],log2 fold change [7],log2 fold change [8],log2 fold change [9],log2 fold change [10]
HRC (UniProt P23327),0.063,0.057,0.02,-0.125,0.009,-0.011,0.01,-0.057,-0.066,0.043
HAX1 (UniProt O00165),-0.067,-0.106,-0.015,0.015,-0.14,-0.008,0.082,0.051,0.045,-0.013
HMG20A (UniProt Q9NP66),0.038,-0.106,-0.075,0.018,0.005,0.029,-0.323,-0.015,-0.109,-0.009
GLRX3 (UniProt O76003),-0.017,-0.066,-0.071,0.015,0.053,-0.091,-0.063,-0.023,0.029,-0.03
HDHD2 (UniProt Q9H0R4),-0.004,-0.077,-0.028,-0.016,-0.017,0,-0.049,-0.048,0.016,-0.018
GTF2E2 (UniProt P29084),-0.103,-0.163,-0.023,0.054,0.056,-0.085,0.03,0.025,0.145,-0.035
FNTB (UniProt P49356),0.046,0.346,-0.113,0.017,-0.036,0.095,0.02,-0.007,-0.016,0.974 (active)
"HBZ, A0A494C057",–,–,–,–,0.005,–,-0.058,–,-0.094,–
IDH3A isoform 2 (UniProt P50213),–,–,-0.206,0.138,-0.117,–,–,–,–,–
HSPA8 (UniProt E9PN89),–,0.105,0.281,-0.018,-0.057,0.044,0.101,–,0.023,-0.036
FYB1 isoform 3 (UniProt O15117),0.007,-0.101,–,-0.018,0,-0.112,0.028,-0.076,0.074,-0.01
GPS2 (UniProt Q13227),–,-0.007,–,0.033,0.008,-0.079,0.02,–,0.041,-0.025
HDAC10 (UniProt Q969S8),-0.04,–,0.011,0.458,0.108,0.067,0.024,-0.02,0.024,-0.137
GEMIN2 (UniProt O14893),0.001,0.067,0.009,–,–,-0.041,0.136,0.013,0.151,0.072
GSTT1 (UniProt P30711),-0.011,–,-0.023,0.015,-0.029,-0.027,0.028,0,0.023,-0.062
GAPVD1 isoform 6 (UniProt Q14C86),-0.04,-0.158,-0.063,-0.009,-0.007,-0.07,0.103,0.032,0.125,-0.043
